NCOA1 inh: inhibits human SRC1 coactivator; 360,000 compounds, 0.12% hits; HEK293 GAL4-SRC1 luciferase reporter, luminescence; AID 588354; Q15788; inhibition, % at 3.6 µM;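 active = inhibition above the campaign mean plus 3 SD, with each screening campaign given its own cutoff, cut at about 60% in these data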;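 also: 0% = DMSO treated cells and 100% = gossypol at 36 µM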
COUP-TFII inh: NR2F2 (human) inhibition, primary screen | P24468 | HEK293T NGFI-A luciferase reporter, luminescence | inhibition, % at 8.6 µM | 370,000 compounds, 0.7% hits | AID 686940;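 active = inhibition above a per-plate cutoff, mean inhibition of test wells between control levels plus 3 SD, cut at about 38% in these data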;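 also: cells cotransfected with COUP-TFII expression vector driving the NGFI-A reporter; 0% = median of COUP-TF2 test wells and 100% = reporter-only cells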
Gli-Sufu block: blocks Gli-Sufu signaling in a luciferase reporter; Sufu-KO-LIGHT fibroblasts, Gli luciferase reporter luminescence; inhibition, % at 5 µM; 340,000 compounds, 0.74% hits;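 active = inhibition above about 55%, limit read from the data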;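 also: 0% = DMSO-treated cells and 100% = wells with medium but no cells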
NR5A2 inv ag: NR5A2 inverse agonism in reporter assay | O00482 | 360,000 compounds, 0.13% hits | HEK293T StAR-luciferase reporter, LRH-1 transfected, 24 h | AID 602396 | inhibition, % at 3.6 µM;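 active = inhibition above the mean inhibition of all tested compounds plus 3 SD, cut at about 73% in these data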;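 also: 0% = DMSO wells and 100% = reporter-only cells lacking LRH-1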
NCOA2 inhibitor: inhibits human steroid receptor coactivator 2 | AID 651957 | 370,000 compounds, 0.17% hits | inhibition, % at 9 µM | HEK293 GAL4-SRC2 luciferase reporter, luminescence | Q15596;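 active = inhibition above the mean inhibition of all tested compounds plus 3 SD, set per campaign, cut at about 52% in these data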;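 also: 0% = DMSO treated cells and 100% = cells given Gossypol at 36 µM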
SRC3 inh: inhibits human SRC3 coactivator; Q9Y6Q9; HEK293 GAL4-SRC3 luciferase reporter, luminescence; inhibition, % at 3.6 µM; 360,000 compounds, 0.17% hits;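 active = inhibition above a per-campaign cutoff, the mean of all compounds plus 3 SD, cut at about 60% in these data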;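 also: 0% = DMSO-treated cells and 100% = gossypol-treated cells at 36 µM; higher means less SRC3-driven luciferase light from the GAL4 reporter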
VP16 Luc counter: counter-screen for COUP-TFII antagonists: inhibitors of VP16. AID 687007. 2,500 compounds, 25% hits. HEK293 Gal4-VP16 luciferase reporter, luminescence. shares compounds with COUP-TFII inh. inhibition, % at 8.5 µM; in the data active = inhibition above about 13%
NR2F2 inh conf: confirmation of human COUP-TFII (NR2F2) inhibitors. shares compounds with COUP-TFII inh. HEK293 NGFI-A luciferase reporter, luminescence. inhibition, % at 8.5 µM. 2,500 compounds, 45% hits. AID 687008;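 active = mean inhibition over three repeats above a set limit taken from the earlier primary screen, cut at about 38% in these data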;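 also: 100% = cells given the luciferase reporter alone without the COUP-TF2 vector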
* marks the source's active call; other numbers are inactive results; x = no result given. Compounds with a hit are over-represented: about 1.3% of the library has one in this group of screens.

SMILES	NCOA1 inh	COUP-TFII inh	Gli-Sufu block	NR5A2 inv ag	NCOA2 inhibitor	SRC3 inh	VP16 Luc counter	NR2F2 inh conf
O=C(NCc1cccs1)C1CCC(CNS(=O)(=O)c2cccc3cccnc23)CC1 (stereo not drawn)	x	5	x	x	-12	x	x	x
COc1ccc(CCNc2ccncn2)cc1	0	20	36	10	23	-4	x	x
COc1ccc2cc3c(N)nn(C(=O)Cc4c[nH]c5ccccc45)c3nc2c1	79*	42*	-9	55	56*	51	24*	21
COc1ccc(N2CCN(S(=O)(=O)c3ccc4c(c3)NC(=O)CS4)CC2)cc1	-19	1	-9	2	10	-16	x	x
CC(C)(C)NC(=O)C(=O)NNC(=O)c1ccccc1	-11	-6	12	-11	-26	7	x	x
CCOc1ccc(Nc2nc(NCC3CCCO3)c3ccccc3n2)cc1 (stereo not drawn)	-6	60*	71*	0	8	1	4	43*
COc1ccc(OC)c(CC(=O)Nc2ccc3c(c2)c(=O)n(C)n3Cc2cccc(C(F)(F)F)c2)c1	2	83*	x	-7	58*	2	-9	5
COc1ccc(C(=O)OCCCN(C)C2CN(Cc3cn(Cc4ccccc4F)nn3)S(=O)(=O)C2)cc1OC (stereo not drawn)	x	-13	x	x	-5	x	x	x
CC(=O)N1c2ccc(S(=O)(=O)NCC3CCC(C(=O)Nc4cccc(C)n4)CC3)cc2CC1C (stereo not drawn)	27	56*	40	37	14	48	-3	28
CC(C)Oc1cccc(C(=O)C2CCCN(Cc3cnc(N4CCOCC4)s3)C2)c1 (stereo not drawn)	-10	37*	19	27	10	10	-1	15
CCc1nc2ccccc2c(C(=O)OCC(=O)Nc2cccc(S(=O)(=O)NC3=NCCCCC3)c2)c1C	7	64*	29	3	11	19	-2	21
Cc1cc(C)n(-c2ccc(C(=O)Nc3cccc(S(=O)(=O)N(C)C)c3)cc2)n1	13	43*	32	16	14	34	14*	39*
O=C(Oc1ccc(/C=N/Nc2ccccc2)cc1)c1ccccc1	0	-6	-1	0	5	-6	x	x
COC(=O)[C@]12C[C@H](CC(=O)NCC3CCCCC3)C(=O)N(Cc3ccc4c(c3)OCO4)C1=C[C@H](C(C)C)O[C@@H]2C1CC1	x	10	x	x	8	x	x	x
Cc1oc(-c2ccccc2Cl)nc1CSCC(=O)NC1CC1	8	-2	0	-23	-41	-1	x	x
CN(C)S(=O)(=O)N1CCC(Oc2cccc(C(=O)NC3CCCCCC3)c2)CC1	18	63*	47	39	24	11	5	66*
CC[n+]1c(/C=C(\C)Nc2ccccc2)sc2ccccc21	-1	5	11	-11	4	-8	x	x
O=[N+]([O-])c1ccc(NN=Cc2ccccc2O)nc1	-18	-16	22	2	-3	17	x	x
Cc1cccc(N2CCN(C(=O)c3cc(S(=O)(=O)N4CCOCC4)cn3C)CC2)c1C	4	-4	-9	-6	3	12	x	x
CCc1ccccc1NC(=O)C1CCCN1S(=O)(=O)c1ccc(-c2ccc(=O)[nH]n2)s1 (stereo not drawn)	-7	2	44	-5	-4	-4	x	x
C#CCN(C[C@@H]1[C@@H](OC(=O)Nc2cccs2)[C@@H](OC(=O)Nc2cccs2)Cn2c(=O)ccc(=O)n21)S(=O)(=O)c1ccc(C)cc1	14	76*	x	53	52	25	25*	43*
O=C(Nc1ccc(Oc2cccnc2)nc1)c1ccc(C(F)(F)F)cc1	23	66*	3	29	28	40	2	38*
C[C@@H]1OC(C2CCCCC2)N(C)[C@H]2C[C@H]3c4[nH]c5cccc(-c6ccccc6)c5c4CCN3C[C@@H]12 (stereo partly drawn)	x	4	x	x	20	x	x	x
CCOc1ccc(NC(=O)c2ccc(CN3CCc4ccccc4C3)cc2)cc1	29	48*	14	13	-12	7	-30	41*
Cc1ccc(/C=C2\SC(=S)N(CCCC(=O)Nc3ccccn3)C2=O)cc1	48	81*	47	42	89*	57	40*	35
Cc1ccnc(Nc2nc(-c3sc(C)nc3C)cs2)c1	-33	70*	-17	-79	19	-16	-139	44*
